# Compound activity as filed in PubChem.
# WRN helicase inh: qHTS for Inhibitors of WRN Helicase; Bifunctional 3'-5' exonuclease/ATP-dependent helicase WRN (Homo sapiens), Q14191; WRN helicase unwinding, fluorescent forked duplex, kinetic; Potency, µM (titrated, usually from 114 µM), inactives show top-dose activity change, negative = inhibition, actives largely listed as inhibitors; 360,000 tested, 0.46% active; AID 651768, 2012; note: % is set by controls: 0 for no effect and ±100 for the full control effect; nearly all actives have a fitted effect of over 55% in size
#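 WRN at 20 nM final was preincubated with compound for 15 min at room temperature; reaction started with 100 nM forked duplex oligonucleotide carrying fluorophore and quencher plus 2 mM ATP (final). Unwinding followed kinetically by red fluorescence (ex 525/em 598 nm).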
# Pol iota inh: qHTS for Inhibitors of Polymerase Iota | DNA polymerase iota (Homo sapiens), Q9UNA4 | Pol iota fluorescent replication assay, 10 min | Potency, µM (series often up to 115 µM), for the others: at the top dose activity, negative = inhibition, actives largely listed as inhibitors | 390,000 tested, 1% active
#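 Fluorescent replication assay read twice, at 0 min and 10 min after adding 50 nM (final) substrate. Enzyme (10 nM) and compounds were first incubated 15 min at room temperature; enzyme-free buffer wells were negative controls.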
# POLB inh: qHTS Assay for Inhibitors of DNA Polymerase Beta. P06746. Pol beta primer extension/strand displacement, fluorescence kinetic. Potency, µM (doses to about 114 µM), for inactives: at the highest dose activity change, negative = inhibition, most hits filed as inhibitors. 340,000 tested, 1.3% active; note: % is set by controls: 0 for no effect and ±100 for the full control effect
#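 10 nM enzyme + cpd, 15 min RT; start with substrate 50 nM final; read 0 min and after 10 min RT. Corrected, normalized data; 4-parameter Hill curve fit.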
# Pol eta inh: qHTS for Inhibitors of Polymerase Eta | DNA polymerase eta (Homo sapiens), Q9Y253 | recombinant Pol eta, fluorescent DNA replication assay | Potency, µM (series often up to 114 µM), for the others: at the top dose activity change, negative = inhibition, most hits filed as inhibitors | 390,000 tested, 1.2% active; note: % is set by controls: 0 for no effect and ±100 for the full control effect
#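 Pol eta at 10 nM preincubated with compounds 15 min at room temperature; reaction started with fluorescent substrate (50 nM final) and read kinetically at 0 and 10 min.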
# Pol kappa inh: qHTS for Inhibitors of Polymerase Kappa | purified Pol kappa, fluorescent DNA synthesis assay, 10 min | Potency, µM (series often up to 107 µM), for the others: top-dose activity, negative = inhibition, usual class: inhibitors | 400,000 tested, 0.53% active | AID 588579, 2011; note: % is set by controls: 0 for no effect and ±100 for the full control effect
#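 Inhibition of 10 nM Pol kappa is measured by a fluorescent read-out at 0 and 10 min following addition of 50 nM substrate (final), with a 15-min room-temperature compound preincubation.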
# FEN1 inhibitor: qHTS Assay for the Inhibitors of Human Flap endonuclease 1 (FEN1); P39748; Recombinant FEN1 flap cleavage, fluorescence, 15 min; Potency, µM (series often up to 114 µM), for the others: at the highest dose activity change, negative = inhibition, hits mostly inhibitors; 390,000 tested, 0.35% active; AID 588795, 2011; note: % is set by controls: 0 for no effect and ±100 for the full control effect; nearly all actives have a fitted effect of over 65% in size
#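 Steps: FEN1 (10 nM) dispensed; compound added by pin tool; 15 min at room temperature; substrate added to 50 nM final; reads at 0 min and 15 min; data normalized and fitted (four-parameter Hill).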
# Active calls of the source: *; ? = inconclusive; / = not tested or not shown; ! = not active in a repeat; [ ] = dose if it differs, or a comment. Hits are enriched below; roughly 2.4% of the tested compounds scored in any of these assays. Calls come from the whole dose curve; as a rule, active = well fitted curve in the direction sought with a large enough effect; inconclusive = small, poorly fitted or top-dose-only effect, or another doubt; inactive = no such curve, though single readings can be large; an effect the other way counts as inactive or inconclusive. Potency is the fitted concentration of half-maximal effect.
SMILES,WRN helicase inh,Pol iota inh,POLB inh,Pol eta inh,Pol kappa inh,FEN1 inhibitor
CC(N=Cc1cccc(O)c1O)c1ccccc1 (stereo not given),32µM*,8.9µM*,2.5µM*,?,13µM*,35µM*
O=c1cc(CN2CCN(Cc3ccccc3)CC2)c2ccc(O)c(O)c2o1,?,?,2.5µM*,10µM*,?,0%
Cc1cccn2c(=O)c3cc(C#N)c(=NC(=O)c4ccccc4)n(Cc4ccco4)c3nc12,50µM*!,?,/,25µM*,?,50µM*!
COc1ccccc1NS(=O)(=O)c1cc(NC(=O)CNC(=O)c2ccc(C)s2)ccc1Cl,56µM*,79µM*,19%,?,-28%,45µM*
CC1=C(c2ccc(C)c(C)c2)S(=O)(=O)N=C1N1CCC(C(=O)NCCc2ccco2)CC1,/,23%,7%,/,-8%,-3%
COc1cc(Cl)c(NC2=CC(=O)C(=O)c3ccccc32)c(OC)c1,8%,?,/,56µM*,-1%,-29%
Cc1ccccc1NC(=O)c1ccccc1OCC(=O)Nc1ccc(Br)cc1,/,11%,/,/,-13%,-25%
C/C(=N\NC(=O)C1CC1)c1cccc(NC(=O)c2cccc(Cl)c2)c1,/,/,4%,/,/,/
O=C(O)C(O)c1ccccc1 (stereo not given),-2%,-30%,-1%,2%,/,-10%
O=C(Nc1nccs1)c1cc(-c2ccccn2)nc2c(Cl)cccc12,4%,25µM*,?,?,-34%,?
O=C(Nc1ccccc1C(=O)O)c1cccc(NC(=O)c2ccccc2Br)c1,-24%,10%,22%,-2%,-3%,-3%
CCOC(=O)c1cnn2c(N)c(C#N)cnc12,5%,-7%,-7%,2%,-4%,-13%
Cc1ccc(-n2nc3cc(C)c(NC(=S)NC(=O)/C=C/c4ccco4)cc3n2)cc1,-7%,6%,50µM*,?,-8%,5%
Cc1nc(NCc2ccccn2)c2c3c(sc2n1)CCCC3,0%,35%,-9%,-19%,-17%,-20%
CCOc1ccc2[nH]c(C(=O)N/N=C/c3cc(OC)c(OC)c(OC)c3)cc2c1,4%,-15%,13µM*,?,-30%,-2%
COc1ccc(CCNC(=O)/C=C/c2ccco2)cc1OC,-7%,?,11%,2%,-21%,-1%
CCOc1ccccc1NC(=O)CSc1ccc(-c2ccco2)nn1,-15%[11.6 µM],56µM*,?,?,-23%,-1%
Cc1ccc(NC(=O)COC(=O)c2ccccc2OCC(=O)N(C)C)cc1,/,22%,/,/,-12%,14%
CCn1c(=O)n(CC)c2cc(N3CCCCC3)c(NC(=O)Nc3cc(C)cc(C)c3)cc21,/,32%,24%,-15%,0%,-18%
COc1ccc(N/N=C(/C#N)S(=O)(=O)C(C)(C)C)cc1,1%,19%,4%,-23%,3%,1%
CC(C)(C)n1ncc2c(=O)n(Cc3ccc(Cl)c(SC(F)(F)F)c3)cnc21,/,-4%,/,/,-18%,-3%
CCOC(=O)c1ccc(N2C(=O)c3n[nH]c(-c4cccs4)c3C2c2ccc(C(C)(C)C)cc2)cc1 (stereo not given),/,-12%,-10%,-19%,-18%,-17%
Cc1ccc(N/C(C(Cl)=C(Cl)Cl)=C(/Cl)[N+](=O)[O-])c(C)c1,2%,16µM*,-2%,-10%,0%,-10%
COc1ccc2c(CC(=O)OCC(=O)Nc3ccc(C)cc3)coc2c1,-5%[11.6 µM],?,/,20µM*,?,0%
CCOc1ccc(C(=O)N(Cc2nc(-c3cccc(C)c3)no2)C(C)C)cc1,/,26%,24%,-17%,-7%,3%
